The list is not random: actives were taken first. Their share in the collection is about 17%.
TGFb inhibitor: inhibitors of TGF-b signaling | Potency, µM (highest dose often 46.1 µM), for inactives: at the highest dose activity, negative = inhibition, hits mostly inhibitors | actives 1.2% (n = 410,000) | HepG2 CAGA-GFP TGF-b/SMAD3 reporter, GFP fluorescence, 18 h; TGF-beta stimulated, 500 pg/mL final | AID 588855; further: on the % scale 0 is the no-effect control and ±100 the full control effect; nearly all actives have a fitted effect of over 65% in size
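HEPG2 CAGA-GFP, 1000 cells/well; 2 h settle, 37 C; cpd via pin tool; TGF-b 500 pg/mL final; 18 h, 37 C; GFP imaging ex488/em500-530; %Activity normalised to -TGF-b and +DMSO controls; CRC fit, curve class.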
HT1080-NT tox: kills 2HG-producing HT-1080-NT fibrosarcoma cells; Potency, µM (series often up to 46.1 µM), for the others: at the highest dose activity, negative = less viability, actives largely listed as cytotoxic; actives 1.6% (n = 360,000); HT-1080-NT fibrosarcoma viability, CellTiter-Glo ATP luminescence, 48 h;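 further: NT is the 2HG producing partner of a matched IDH1 knockdown line; 0% = DMSO-treated cells and -100% = media-only wells without cells; nearly all actives have a fitted effect of over 55% in size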
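Viability of the 2HG-overproducing fibrosarcoma line after 48 hours of compound exposure at 37 degrees C was determined by luminescence with CellTiter-Glo, and concentration-effect curves were then fitted and categorized.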
DT40 TDP1 CPT: DT40-hTDP1 cell growth loss with CPT | chicken DT40 Tdp1-/-;hTDP1 cells + 20 nM CPT, ATP luminescence, 48 h | Potency, µM (doses to about 46.2 µM), without a hit: at the top dose activity change, negative = growth inhibition, actives largely listed as inhibitors | actives 12% (n = 420,000) | AID 686979; further: on the % scale 0 is the no-effect control and ±100 the full control effect; nearly all actives have a fitted effect of over 55% in size
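Chicken DT40 Tdp1-/- cells complemented with human TDP1, 400 cells/well, exposed to compounds plus 20 nM camptothecin for at least 48 h at 37 C; viability read as ATP content by CellTiter-Glo luminescence.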
HT1080 IDH1KD tx: toxicity to HT-1080 IDH1 knockdown cells (counter line); AID 686971; HT-1080 IDH1 knockdown viability, ATP luminescence, 48 h; actives 2% (n = 360,000); Potency, µM (doses to about 46.1 µM), for inactives: at the top dose activity, negative = toxicity, most hits filed as cytotoxic;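 further: 0% = DMSO wells and -100% = cell-free medium wells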
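HT-1080-IDH1KD cells (IDH1 knocked down), 750/well in RPMI with 5% FBS, treated with compound 48 h at 37 degrees C. Viability by CellTiter-Glo luminescence, normalised to DMSO and no-cell wells; concentration-response curves classed.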
HepG2 viability: HepG2 cytotoxicity, counter-screen for TGF-b inhibitors | Potency, µM (titrated, usually from 46.1 µM), without a hit: at the highest dose activity change, negative = cytotoxicity, most hits filed as cytotoxic | HepG2 CAGA-GFP viability, ATP luminescence, 18 h | AID 588856 | actives 0.76% (n = 410,000)
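CellTiter-Glo luminescence gave cytotoxicity after 18 hours at 37 degrees C. The cells were HepG2 CAGA-GFP in 1% FBS DMEM, stimulated with 500 pg/mL TGF-beta after compound addition. %Activity was normalised to no-cell wells (complete cell-killing) and DMSO (no toxicity), and curves were fitted and classified.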
DT40 TDP1 no CPT: qHTS for Inhibitors of human tyrosyl-DNA phosphodiesterase 1 (TDP1): qHTS in cells in absence of CPT; DT40 Tdp1-/- hTDP1 cells, no CPT, ATP luminescence, 48 h; Potency, µM (doses to about 46.2 µM), without a hit: at the highest dose activity change, negative = growth inhibition, actives largely listed as inhibitors; actives 15% (n = 420,000); AID 686978, 2013; further: on the % scale 0 is the no-effect control and ±100 the full control effect; nearly all actives have a fitted effect of over 55% in size
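A cellular qHTS used chicken DT40 cells lacking endogenous Tdp1 but carrying stably transfected human TDP1. Compounds were applied without camptothecin, and cell growth kinetics were judged by ATP-dependent luminescence after ≥48 hr.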
* marks the source's active call; other numbers are inactive results; u = inconclusive; x = not tested or not shown; [ ] = another dose, or the depositor's remark. The call rests on the fitted dose curve; in most records, active means well fitted curve in the direction sought with a large enough effect; inconclusive means small, poorly fitted or top-dose-only effect, or another doubt; inactive means no such curve, though single readings can be large; an effect the other way counts as inactive or inconclusive. Potency means the concentration at half of the fitted maximal effect.

SMILES	TGFb inhibitor	HT1080-NT tox	DT40 TDP1 CPT	HT1080 IDH1KD tx	HepG2 viability	DT40 TDP1 no CPT
Cc1ccc2nc(NCCCO)nc(-c3ccccc3)c2c1	4%	u	13µM*	u	-23%	12µM*
C[C@@H]1CCCCO[C@@H](CN(C)Cc2ccc(C(F)(F)F)cc2)[C@@H](C)CN([C@H](C)CO)C(=O)c2cc(N(C)C)ccc2O1	u	-28%	23µM*	-29%	-25%	23µM*
O=C(NCc1ccco1)C1CCCN1C(=O)Nc1ccc(Br)cc1 (stereo unspecified)	0%	u	-13%	20%	12%	-15%
CCOC(=O)c1c(NC(=O)CSc2nnc(C)s2)sc2c1CCC(C)C2 (stereo unspecified)	u	-31%	u	-7%[9.24 µM]	-9%	21µM*
Nc1ccc2c(c1)C(O)c1cccc(C(=O)O)c1-2 (stereo unspecified)	-12%	11%	-1%	3%	-2%	-7%
COc1ccc(OC)c(NC(=O)C2(C)CCN2C(=O)C(C)(C)c2ccccc2)c1 (stereo unspecified)	-10%	12%	u	6%	7%	u
CCN(CC)C(=O)C1=C(C)N(Cc2ccc(F)cc2)C(=O)C(CC(=O)NCCCCc2ccccc2)C1 (stereo unspecified)	-7%	-15%	u	-11%	-36%	21µM*
CCCC(=O)c1ccc(N2CCN(C(=O)c3cccs3)CC2)c(F)c1	-22%	-4%	u	1%	-14%	u
COc1ccc(-c2noc(N3CCC(C(=O)N4CCN(c5ccccc5OC)CC4)CC3)n2)cc1	u	x	10µM*	x	-24%	8.2µM*
O=C(NC1(Cc2ccccc2)CCN(CCCc2ccccc2)C1=O)c1ccccc1 (stereo unspecified)	u	-7%	0.65µM*	-19%	0%	1.2µM*
O=C(NC(=S)Nc1ccc2c(c1)OCCO2)c1cccc(Br)c1	u	-5%	15µM*	-13%	-24%	u
Cc1ccc(S(=O)(=O)N(C)c2ccc(OCC(=O)Nc3ccc(C(=O)N(C)C)cc3)cc2)cc1C	4%	1%	u	0%	1%	18µM*
Cc1ccc(-c2cc(C(=O)NCCCN3CCCC3)c3ccccc3n2)cc1C	-24%	u	u	u	-27%	29µM*
O=C(NCCS(=O)(=O)NCc1ccccn1)c1ccccc1	15%	5%	1%	6%	-2%	19%
Cc1ccc(Nc2c3c(nc4nncn24)CCC3)cc1	x	x	-8%	x	-1%	-27%
CCOC(=O)C1=CC[C@@H](c2ccc([N+](=O)[O-])cc2)N(S(=O)(=O)c2ccc(C)cc2)[C@H]1c1ccccc1	-9%	13%	u	12%	-6%	u
CC(=O)N=c1scc(-c2ccccc2)n1-c1cccc(O)c1	10%	-30%	u	u	-14%	16µM*
CCOc1ccccc1Nc1nc(-c2ccc(C)cc2)c(CC(=O)O)s1	24%	x	u	x	6%	-14%
Cc1ccc(S(=O)(=O)Nc2ccc3nc(C)oc3c2)cc1	u	0%	18µM*	-21%	-21%	10µM*
CCOC(=O)C1=C(C)N(c2ccc(OC)cc2)C(=O)/C1=C\c1cccs1	3%	-6%	u	-2%	-13%	u
COCCC(=O)NC1CCCc2c1cnn2-c1cccc(C)c1C (stereo unspecified)	-22%	7%	-19%	20%	-1%	-22%
COc1cccc(OCC(O)CN2CCC(CN3C(=O)c4cccc5cccc(c45)C3=O)CC2)c1 (stereo unspecified)	u	18µM*	8.2µM*	23µM*	14µM*	7.3µM*
COc1cccc(-c2nc(NC3CCNCC3)c3ccccc3n2)c1	x	x	u	x	x	21µM*
CC(=O)c1c(C)n(CC(=O)NCc2ccc3c(c2)OCO3)c2ccccc12	-20%	u	13µM*	-24%	-11%	14µM*
Cc1ccc(S(=O)(=O)N2CCN(c3nc(-c4cncnc4)nc4ccccc34)CC2)cc1	x	-1%	8.9µM*	1%	x	10µM*
SMILES	TGFb inhibitor	HT1080-NT tox	DT40 TDP1 CPT	HT1080 IDH1KD tx	HepG2 viability	DT40 TDP1 no CPT
C[C@H]1CN([C@@H](C)CO)S(=O)(=O)c2ccc(Br)cc2O[C@@H]1CN(C)S(=O)(=O)c1ccccc1F	7%	-5%	-7%	2%	1%	4%
CCC(C)NC(=O)c1ccc(NC(=O)CC2SC(N3CCCC3)=NC2=O)cc1 (stereo unspecified)	8%	-1%	1%	-9%	-43%	-5%
O=C(O)c1cc(S(=O)(=O)N2CCN(c3ccccn3)CC2)ccc1Cl	u	-1%	18%	16%	10%	13%
Cc1ccc(Cl)cc1N1CCN(C(=O)c2cccn2-c2nnc(N3CCCC3)s2)CC1	u	x	12µM*	x	-35%	15µM*
Cc1ccc(N=C2NC(=O)/C(=C\c3ccsc3)S2)c(C)c1	u	-9%	16µM*	-8%	-36%	u
O=C1OCCN/C1=C\C(=O)c1ccc(Cl)cc1	-15%	u	3%	29%	-22%	-15%
CCC(CC)C(=O)NN(C(=O)c1ccncc1)C1CC(=O)N(c2ccccc2)C1=O (stereo unspecified)	17%	10%	7%	21%	-6%	0%
O=C1Nc2ccc(Br)cc2C1=C1CCCCC1	-28%	u	u	16µM*	2%	23µM*
CC(C)(C)C(=O)Nc1ccc(C(=O)COC(=O)C2=COCCO2)cc1	0%	3%	0%	-17%	-8%	8%
COc1ccc(NC(=O)CS(=O)CC(=O)Nc2ccc(NC(C)=O)cc2)cc1 (stereo unspecified)	5%	-5%	1%	-7%	-15%	u
CC1(C)CO[C@@H](CC(=O)O)CN1	x	x	13%	x	x	2%
CCc1ccc(/C([O-])=C(/C(=S)NCCN2CCOCC2)[n+]2ccccc2)cc1	-14%	-1%	-21%	8%	-1%	-2%

Screening data deposited in PubChem BioAssay by National Center for Advancing Translational Sciences (NCATS).
